Here are results for 31 molecules from PubChem BioAssay AID624046 (National Center for Advancing Translational Sciences (NCATS), 2012).

Structures are written as SMILES. Inconclusive results are not listed. Unmarked numbers belong to inactive results. Calls of active or inactive are those of the source. Calls come from the whole dose curve; as a rule, active = well fitted inhibition curve with a large enough effect; inconclusive = small, poorly fitted or top-dose-only effect; inactive = flat fitted curve, though single readings scatter.

Chain of Dual specificity tyrosine-phosphorylation-regulated kinase 1B (Homo sapiens) (Q9Y463 whole entry, looked up, canonical isoform): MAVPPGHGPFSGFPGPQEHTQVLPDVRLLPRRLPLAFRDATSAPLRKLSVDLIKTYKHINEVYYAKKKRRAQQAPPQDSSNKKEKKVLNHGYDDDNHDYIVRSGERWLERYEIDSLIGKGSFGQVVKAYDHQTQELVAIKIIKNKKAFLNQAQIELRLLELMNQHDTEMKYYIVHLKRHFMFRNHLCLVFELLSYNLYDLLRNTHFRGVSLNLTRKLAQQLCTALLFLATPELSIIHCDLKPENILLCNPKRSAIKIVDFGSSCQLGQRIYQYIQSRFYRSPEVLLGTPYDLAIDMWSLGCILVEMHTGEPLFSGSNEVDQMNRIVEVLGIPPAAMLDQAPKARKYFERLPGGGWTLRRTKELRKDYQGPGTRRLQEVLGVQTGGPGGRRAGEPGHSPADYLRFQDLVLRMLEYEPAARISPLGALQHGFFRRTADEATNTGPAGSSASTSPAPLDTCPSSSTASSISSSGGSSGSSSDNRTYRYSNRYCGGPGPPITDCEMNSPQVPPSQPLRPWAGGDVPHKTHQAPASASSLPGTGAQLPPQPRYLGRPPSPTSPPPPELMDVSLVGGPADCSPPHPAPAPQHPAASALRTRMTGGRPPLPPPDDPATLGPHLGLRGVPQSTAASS

The target in the test is Dual specificity tyrosine-phosphorylation-regulated kinase 1B (Homo sapiens) (UniProt Q9Y463). The experiment in a line: Reaction Biology data for inhibitors of DYRK1B: Probe SAR. Particulars: Reaction Biology DYRK1B kinase assay, 10 uM ATP; series mostly up to 10 µM; activity change, negative = inhibition: at the top concentration. The source says:
Alternative splicing of pre-mRNAs plays a major role in the regulation of eukaryotic gene expression. Alternative splicing is now thought to be one of the primary reasons for the complexity of higher organisms leading to an average of three protein isoforms per gene. Aberrant splicing can lead to a number of diseases and is known to play a role in rare genetic diseases such as progeria syndrome. Hutchinson-Gilford Progeria Syndrome (HGPS) is a pediatric premature aging disease caused by a spontaneous mutation in the lamin A/C (LMNA) gene due to a single point mutation in the lamin A gene effecting 1 in 4 million people. To identify both specific splicing modulators of the lamin A gene as well as general splicing modulators, a cell-based HTS assay was developed using a minigene reporter system (AIDs, 1459 & 1487). […] This AID summarizes the characterization of lead compounds in Dyrk1b. NIH Molecular Libraries Probe Production Centers Network [MLPCN] NIH Chemical Genomics Center [NCGC] MLPCN Grant: MH084827 Assay Submitter (PI): Tom Misteli
Compound IC50s were determined at Reaction Biology (http://www.reactionbiology.com) with ten concentration points starting at 10 uM in the assay using a 3-fold dilution series. The control compound staurosporine was also tested in the 10-dose IC50 mode with the same 3-fold serial dilution, again starting at 10 uM. All kinase reactions were performed using 10 uM ATP in the assay. 100% activity was taken from kinase reactions with DMSO alone (the vehicle used for compound stock solutions).
On to `COc1ccc(-c2ccnc(NCc3ccc(Cl)cc3)n2)cc1`, for which the Potency is 871 nM (active).

As for `Cc1c(-c2ccnc(NCc3cccnc3)n2)sc(=O)n1C`, the Potency was 31.1 nM (active).

In the case of `COc1cccc(-c2ccnc(NCc3ccc(Cl)c(Cl)c3)n2)c1`, the “activity change, negative = inhibition” value is -45.4%.

Consider `c1cncc(CNc2ncncc2-c2ccc3c(c2)OCO3)c1`, for which the “activity change, negative = inhibition” value was -43.5%.

In the case of `Cc1nc(CNc2ncnc3ccc(-c4ccc5c(c4)OCO5)cc23)cs1`, the Potency was 176 nM (active).

On to `FC(F)(F)c1cccc(Nc2nccc(-c3ccc4c(c3)OCO4)n2)c1`, for which the Potency was 18.1 nM (active).

`Clc1ccc(CNc2ncncc2-c2ccc3c(c2)OCO3)cc1Cl`: the “activity change, negative = inhibition” value is -48.5%.

In the case of `c1cncc(CNc2nccc(-c3ccc4c(c3)OCO4)n2)c1`, the Potency is 12 nM (active).

With `c1cc(-c2ccc3c(c2)OCO3)nc(Nc2ccc3c(c2)OCO3)n1`, the Potency is 41.9 nM (active).

Regarding `COc1ccc(-c2ccnc(NCc3ccc(Cl)c(Cl)c3)n2)cc1OC`, the “activity change, negative = inhibition” value is -27.3%.

For `Cc1nc(CN(C)c2ncnc3ccc(-c4ccc5c(c4)OCO5)cc23)cs1`, the Potency is 16.4 nM (active).

As for `Clc1cc(Cl)cc(CNc2nccc(-c3ccc4c(c3)OCO4)n2)c1`, the Potency was 7.1 nM (active).

Consider `Clc1cc(Cl)cc(CNc2ncncc2-c2ccc3c(c2)OCO3)c1`, for which the Potency was 1160 nM (active).

Regarding `COc1cccc(-c2ccnc(NCc3ccc(Cl)cc3)n2)c1`, the Potency was 6780 nM (active).

For the molecule `c1cncc(CNc2nccc(-c3ccc4[nH]ncc4c3)n2)c1`, the Potency is 92.9 nM (active).

Regarding `Brc1cc(Br)cc(CNc2nccc(-c3ccc4c(c3)OCO4)n2)c1`, the Potency was 18.2 nM (active).

As for `Clc1ccc(CNc2nccc(-c3ccc4[nH]ncc4c3)n2)cc1Cl`, the Potency was 125 nM (active).

With `Clc1ccc(CNc2nccc(-c3ccc4c(c3)OCCO4)n2)cc1Cl`, the Potency is 54.8 nM (active).

For the molecule `Clc1ccc(Nc2nccc(-c3ccc4c(c3)OCO4)n2)cc1`, the Potency was 884 nM (active).

`FC(F)(F)c1cc(Br)cc(Nc2nccc(-c3ccc4c(c3)OCO4)n2)c1`: the Potency was 137 nM (active).

On to `O=[N+]([O-])c1cc(Nc2nccc(-c3ccc4c(c3)OCO4)n2)cc(C(F)(F)F)c1`, for which the Potency was 27 nM (active).

Take `COc1ccc(-c2ccnc(NCc3ccc(Cl)c(Cl)c3)n2)cc1`: the Potency was 411 nM (active).

In the case of `c1cncc(CNc2ccnc(-c3ccc4cn[nH]c4c3)n2)c1`, the Potency was 829 nM (active).

On to `Clc1ccc(CNc2ccnc(-c3ccc4[nH]ncc4c3)n2)cc1Cl`, for which the Potency is 514 nM (active).

Take `Cc1c(-c2ccnc(NCc3ccc(Cl)cc3)n2)sc(=O)n1C`: the Potency is 51.6 nM (active).

On to `Brc1ccc(CNc2nccc(-c3ccc4c(c3)OCO4)n2)cc1Br`, for which the Potency was 112 nM (active).

`Clc1ccc(CNc2nccc(-c3ccc4cn[nH]c4c3)n2)cc1Cl`: the Potency is 599 nM (active).

With `Cc1nc(CN(C)c2ncnc3ccc(-c4ccc5[nH]ncc5c4)cc23)cs1`, the Potency is 89.5 nM (active).

`c1nc(NCC2CCCO2)c2cc(-c3ccc4c(c3)OCO4)ccc2n1` (stereo unspecified): the Potency is 141 nM (active).

On to `Clc1ccc(CNc2nccc(-c3ccc4c(c3)OCO4)n2)cc1Cl`, for which the Potency was 37.8 nM (active).

`c1cncc(CNc2ccnc(-c3ccc4[nH]ncc4c3)n2)c1`: the Potency is 178 nM (active).
